{"source": "PubChem BioAssay AID588689", "about": "(Southern Research Specialized Biocontainment Screening …, 2011)", "note": "The whole screen tested about 340,000 compounds, of which about 1,000 (0.29%) were called active. These entries were drawn from the full list. Results with a measured potency or affinity are listed apart. Unmarked numbers belong to inactive results. Rule as the data show it: inconclusive = inhibition above about 29% without an active follow-up result; inactive = below that.", "data": [{"biological_target": "Genome polyprotein (Dengue virus type 2 (strain 16681-PDK53)) (UniProt P29991)", "assay": "Dengue-2 NS5 methyltransferase inhibitors, primary screen, biochemical, confirmation dose response (AID 588689)", "conditions": "Dengue-2 NS5 methyltransferase capping enzyme assay, at 25 µM, hits give high values", "units": {"inhibition": "%"}, "values": [{"smiles": "O=C(CSc1nnc(Cc2ccccc2)n1-c1ccc(Cl)cc1)N1CCOCC1", "inhibition": -3.47}, {"smiles": "N=C1C(c2ccccc2)=C(O)C2CCc3ccccc3N12", "note": "(centres undefined)", "inhibition": -2.07}, {"smiles": "CC(=O)N1CCN(c2ccc([N+](=O)[O-])cc2C#N)CC1", "inhibition": -1.43}, {"smiles": "O=C1N/C(=C/c2cccn2-c2ccc(F)cc2)C(=O)N1Cc1ccccc1", "inhibition": -0.68}, {"smiles": "O=C1NC(=O)N(Cc2ccccc2)C1=O", "inhibition": 0}, {"smiles": "O=C(CN1CCN(c2ccc(F)cc2)CC1)c1ccc2c(c1)OCO2", "inhibition": -2.07}, {"smiles": "CC(=O)OC1C([N+]2(C)CCCCC2)C[C@H]2C3CC[C@H]4C[C@H](OC(C)=O)C([N+]5(C)CCCCC5)CC4(C)[C@H]3CCC12C", "note": "(some centres undefined)", "inhibition": -1.47}, {"smiles": "Cn1c(SCc2ccccc2)nccc1=O", "inhibition": 1.94}, {"smiles": "O=C1C(SCCO)=C(SCCO)C(=O)c2ccccc21", "inhibition": -3.66}, {"smiles": "COc1ccc(Nc2ncnc3sc(-c4ccccc4)cc23)cc1", "inhibition": -5.46}, {"smiles": "Cc1ccc(S(=O)(=O)NN2C(=O)/C(=C/c3ccccn3)SC2=S)cc1", "inhibition": 14}, {"smiles": "O=C(NN1C(=O)/C(=C/c2cccs2)SC1=S)c1ccncc1", "inhibition": -4.6}, {"smiles": "O=C(NN1C(=O)/C(=C/c2cccs2)SC1=S)c1ccccc1", "inhibition": -1.93}, {"smiles": "CCN1C(=O)/C(=C/c2cccs2)S/C1=N\\S(=O)(=O)c1ccc(C)cc1", "inhibition": -2.56}, {"smiles": "Cc1cc(C)cc(OCC(=O)N/N=C/c2ccccn2)c1", "inhibition": 6.27}, {"smiles": "COc1cc2c(cc1OC)C(c1cccs1)N(C(=S)NC(C)C)CC2", "note": "(centres undefined)", "inhibition": -5.35}, {"smiles": "Cc1ccc(-c2nnn(CC(=O)N(Cc3ccccc3)C(C(=O)NC(C)(C)C)c3ccncc3)n2)o1", "note": "(centres undefined)", "inhibition": -0.68}, {"smiles": "Cc1cccc(C)c1OCC(O)Cn1c2ccccc2c2ccccc21", "note": "(centres undefined)", "inhibition": -10.5}, {"smiles": "CCCc1c(C)c2ccccc2[nH]c1=O", "inhibition": -1.65}, {"smiles": "Cc1ccc(C(=O)O)cc1NS(=O)(=O)c1ccc2c(c1)oc(=O)n2C", "inhibition": -6.53}, {"smiles": "O=C(O)c1cccc(N2C(=O)c3ccc4c5c(ccc(c35)C2=O)C(=O)N(c2cccc(C(=O)O)c2)C4=O)c1", "inhibition": 16.5}, {"smiles": "Cc1cc(C)cc(N2C(=O)C=CC2=O)c1", "inhibition": -24.7}, {"smiles": "O=C(O)c1cccc(N2C(=O)C3CC=CCC3C2=O)c1", "note": "(centres undefined)", "inhibition": -1.37}, {"smiles": "O=C(O)c1cc(C(=O)O)cc(N2C(=O)CSC2=S)c1", "inhibition": -4.42}, {"smiles": "N/C(=N\\OC(=O)Oc1ccccc1)c1ccc(Cl)cc1", "inhibition": 2.93}, {"smiles": "COc1ccc(CNC(=O)c2cc(=O)c3cc(C)cc(C)c3o2)cc1", "inhibition": -5.29}, {"smiles": "O=[N+]([O-])c1ccc(SCc2c(F)cccc2Cl)nc1", "inhibition": -6.18}, {"smiles": "O=C(O)/C=C/C(=O)Nc1ccc(-c2ccccc2)cc1", "inhibition": -12.6}, {"smiles": "O=C(O)/C=C/C(=O)Nc1ccc(C(=O)c2ccccc2)cc1", "inhibition": -4.59}, {"smiles": "CC(C)CN(C(=O)CCCSc1nc2ccccc2[nH]1)c1c(N)n(Cc2ccccc2)c(=O)[nH]c1=O", "inhibition": 2.91}, {"smiles": "CCC1(C)Cc2c(sc3[nH]c(=S)[nH]c(=S)c23)CO1", "note": "(centres undefined)", "inhibition": -4.57}, {"smiles": "CC1(C)Cc2c(sc3[nH]c(=S)[nH]c(=O)c23)CO1", "inhibition": -1.64}, {"smiles": "O=S(=O)(/N=C(\\Nc1ccc(F)cc1)C(F)(F)F)c1ccccc1", "inhibition": 3.78}, {"smiles": "COc1ccc(C(=O)C(C)Oc2cccc(NC(=O)c3cccc([N+](=O)[O-])c3)c2)cc1", "note": "(centres undefined)", "inhibition": 3.25}, {"smiles": "NS(=O)(=O)c1ccc(N=Nc2ccc(O)c3ncccc23)cc1", "inhibition": 13.7}, {"smiles": "Cc1ccccc1N=Nc1ccc(O)c2ncccc12", "inhibition": -2.17}, {"smiles": "CCN(CC)c1nc2ccccc2n(Cc2cccc(OC)c2)c1=O", "inhibition": -2.37}, {"smiles": "Cc1ccc(S(=O)(=O)N2CCC[C@H]2C(=O)OCC(=O)c2ccc3c(c2)NC(=O)CO3)cc1", "inhibition": -4.71}, {"smiles": "O=C(Cc1cccc2ccccc12)Nc1cc(Cl)ccc1C(=O)O", "inhibition": -1.36}, {"smiles": "O=C(COc1ccccc1[N+](=O)[O-])Nc1cc(Cl)ccc1C(=O)O", "inhibition": 0}, {"smiles": "O=C(COc1ccccc1C(=O)O)Nc1cccc2ccccc12", "inhibition": 1.47}, {"smiles": "CC(=O)Nc1ccccc1NC(=O)COc1cccc2ccccc12", "inhibition": -2.63}, {"smiles": "COc1cc(C(C(=O)NC2CCCC2)N(CCO)C(=O)Cn2nnc(-c3ccc(C)o3)n2)ccc1O", "note": "(centres undefined)", "inhibition": 0.83}, {"smiles": "COc1ccc(CCNC(=O)CN(c2cc(OC)ccc2OC)S(=O)(=O)c2ccccc2)cc1", "inhibition": -15.3}, {"smiles": "N#CC1(c2ccccc2)CCC(=NNS(=O)(=O)c2ccccc2)CC1", "note": "(centres undefined)", "inhibition": -6.67}, {"smiles": "CCn1c(SCC(=O)NC2CCCCC2)nnc1-c1cccs1", "inhibition": -2.08}, {"smiles": "Cc1[nH]n(-c2ccccc2)c(=O)c1-c1ccc(Cl)cc1", "inhibition": -1.62}, {"smiles": "Cc1[nH]n(-c2ccccc2)c(=O)c1C(C[N+](=O)[O-])c1ccc(Cl)cc1", "note": "(centres undefined)", "inhibition": 4.51}, {"smiles": "COc1ccc(C(c2c(C)[nH]n(C(N)=S)c2=O)C(C#N)C#N)cc1", "note": "(centres undefined)", "inhibition": 28}, {"smiles": "CCCc1[nH][nH]c(=O)c1C(c1ccc(Br)cc1)C(C#N)C#N", "note": "(centres undefined)", "inhibition": -1.4}, {"smiles": "Cc1[nH]n(-c2ccccc2)c(=O)c1C(C[N+](=O)[O-])c1ccc(Br)cc1", "note": "(centres undefined)", "inhibition": 12.4}, {"smiles": "CCCc1[nH][nH]c(=O)c1C(c1ccc(Cl)cc1)C(C#N)C#N", "note": "(centres undefined)", "inhibition": -8.33}, {"smiles": "Cc1[nH]oc(=O)c1N=Nc1ccc2[nH]c(=O)[nH]c2c1", "inhibition": -0.78}, {"smiles": "Cc1c(NC(=O)Nc2cccc(Cl)c2Cl)c(=O)n(-c2ccccc2)n1C", "inhibition": 3.9}, {"smiles": "C/C(N)=C(/C#N)C(=O)COC(=O)[C@@H](NC(=O)c1ccccc1Cl)C(C)C", "inhibition": -7.12}, {"smiles": "CCCCc1nnc(SCC(=O)Nc2nccs2)n1CC", "inhibition": -0.32}, {"smiles": "CC1CCCN(S(=O)(=O)c2ccc3[nH]c(=O)cc(C(=O)NCCCN4CCCCCC4)c3c2)C1", "note": "(centres undefined)", "inhibition": -5.49}, {"smiles": "Cc1cccc(N2C(=O)c3ccc(Br)cc3C2=O)n1", "inhibition": -2.38}, {"smiles": "O=C1c2cccnc2-c2ncccc21", "inhibition": 5.95}, {"smiles": "NC1=C(Br)C(=O)c2ncccc2C1=O", "inhibition": 20.2}, {"smiles": "COC1=C(N)C(=O)c2nc(C)ccc2C1=O", "inhibition": 12.3}, {"smiles": "O=C(OCC(=O)N1CCOCC1)c1ccc[nH]c1=O", "inhibition": -3.24}, {"smiles": "CCN(Cc1ccccc1)C(=O)CCNS(=O)(=O)c1cc(Br)cnc1N", "inhibition": 2.62}, {"smiles": "CC1CCN(c2nc3ccc(C(=O)N4CCN(Cc5ccc6c(c5)OCO6)CC4)cc3s2)CC1", "inhibition": -4.17}, {"smiles": "COc1ccc2nc(N3CCC(C)CC3)c(C#N)cc2c1", "inhibition": 14.4}, {"smiles": "COc1ccc2nc(N3CCCC3)c(C#N)cc2c1", "inhibition": 12.8}, {"smiles": "CC(=O)Nc1ccc(NC(=O)C(C)OC(=O)CCC2CCCCC2)cc1", "note": "(centres undefined)", "inhibition": 0.32}, {"smiles": "CCN(C(=O)COC(=O)/C=C/c1ccc(Cl)c(Cl)c1)c1c(N)n(Cc2ccccc2)c(=O)[nH]c1=O", "inhibition": 2.22}, {"smiles": "COc1ccccc1OCCCCNC(C)(C)C", "inhibition": -1.39}, {"smiles": "O=C(Nc1ccc(S(=O)(=O)Nc2ncccn2)cc1)c1ccc(Br)o1", "inhibition": -3.89}, {"smiles": "CC1(C)Cc2c(C#N)c(N)sc(=S)c2CO1", "inhibition": 4.14}, {"smiles": "N#Cc1c(N)sc2c1CCCCCC2", "inhibition": -3.42}, {"smiles": "COc1cc2c(cc1OC)C(c1ccccc1F)NCC2", "note": "(centres undefined)", "inhibition": -3.4}, {"smiles": "O=C(CN1CCC(NC(=O)c2ccccc2Cl)CC1)NCc1ccccc1", "inhibition": -1.62}, {"smiles": "COc1ccc(CNC(=O)C(C)N2CCN(S(=O)(=O)c3ccccc3F)CC2)cc1", "note": "(centres undefined)", "inhibition": -2.2}, {"smiles": "COc1ccc(/C=C2/C(=O)ON=C2c2ccccc2)cc1OC", "inhibition": -17.6}, {"smiles": "CCCOc1ccc(/C=C2/C(=O)ON=C2C)cc1Cl", "inhibition": 12.4}, {"smiles": "CCOc1cc(/C=C2/C(=O)ON=C2C)ccc1O", "inhibition": -24.5}, {"smiles": "C=CCOc1ccc(/C=C2/C(=O)ON=C2C)cc1OC", "inhibition": 28.1}, {"smiles": "COc1cc(/C=C2/C(=O)ON=C2c2ccccc2)ccc1O", "inhibition": -8.45}, {"smiles": "CCOc1cc(/C=C2/C(=O)ON=C2C)ccc1OCc1ccc(F)cc1", "inhibition": 24.8}, {"smiles": "CCOc1ccc(Cl)cc1/C=C1/C(=O)ON=C1C", "inhibition": 20.2}, {"smiles": "CCOc1cc(/C=C2\\C(=O)ON=C2C)ccc1OCc1ccccc1", "inhibition": -8.01}, {"smiles": "NC(=O)c1ccc(NC(=O)c2cccc(Oc3ccccc3)c2)cc1", "inhibition": -7.28}, {"smiles": "CCn1c(CC(=O)Nc2ccccc2)nnc1SCc1nc2ccccc2c(=O)[nH]1", "inhibition": -0.79}, {"smiles": "Nc1ncnc2c1ncn2[C@@H]1O[C@H](CNC(=O)[C@H](N)Cc2cscn2)[C@@H](O)[C@H]1O", "inhibition": -4.56}, {"smiles": "NC(=O)c1cc([N+](=O)[O-])ccc1NCc1cccc(N)c1", "inhibition": -0.8}, {"smiles": "COC(=O)Cn1c(=NC(=O)c2ccc(Cl)s2)sc2cc(C)ccc21", "inhibition": 4.02}, {"smiles": "O=C(NC(=S)NCc1ccccc1)c1ccccc1[N+](=O)[O-]", "inhibition": -9.35}, {"smiles": "O=C(NCCc1ccccc1)C(=O)Nc1ccc2c(c1)OCCO2", "inhibition": -12.2}, {"smiles": "O=C(c1ccc(Cl)c(Cl)c1)N1CCN(c2ccccn2)CC1", "inhibition": -2.38}, {"smiles": "COCCN(C(=O)CSc1nnc(-c2ccccc2F)n1N)c1c(N)n(Cc2ccccc2)c(=O)[nH]c1=O", "inhibition": 11.2}, {"smiles": "CCOc1ccc(OCCCC(=O)NCCOc2ccccc2OC)cc1", "inhibition": -5.46}, {"smiles": "Cc1cccc(OCC(=O)NC(=S)Nc2ccc(S(=O)(=O)NC3CCCCC3)cc2)c1", "inhibition": 0}]}]}
